According to PubChem BioAssay (Tox21):
Where “and” joins values, the source holds several entries; their conditions need not be identical. Equal entries are not always repeated. Records with an inconclusive call do not appear. Calls of active or inactive are those of the source. Calls come from the whole dose curve; as a rule, active = well fitted activation curve with a large enough effect in the repeat runs; inconclusive = weak or mixed curves; inactive = no such curve, though single readings can be large or run the other way.

molecular target: Aryl hydrocarbon receptor (Homo sapiens) (UniProt P35869); assay: qHTS assay to identify small molecule that activate the aryl hydrocarbon receptor (AhR) signaling pathway (AID 743085); conditions: HepG2 AhR-luc (HG2L7.5c1), luciferase, 24 h; series mostly up to 70.3 µM; activation: at the top concentration; note: nearly all actives have a fitted effect of over 15% in size;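 for activation: HG2L7.5c1 human HepG2 liver cells with stably integrated DRE-driven firefly reporter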
From the text: U.S. Tox21 Program National Center for Advancing Translational Sciences [NCATS] NIH Chemical Genomics Center [NCGC] U.S. Environmental Protection Agency [EPA] National Institutes of Environmental Health Sciences [NIEHS] National Toxicology Program [NTP] U.S. Food and Drug Administration [FDA] Tox21 Assay overview: The Aryl hydrocarbon Receptor (AhR), a member of the family of basic helix-loop-helix transcription factors, is crucial to adaptive responses to environmental changes. AhR mediates cellular responses to environmental pollutants such as aromatic hydrocarbons through induction of phase I and II enzymes but also interacts with other nuclear receptor signaling pathways. A cell based HepG2-AhR-luc assay (HG2L7.5c1 cell line, developed by Dr. Michael S. Denison, University of California at Davis, was used to assess the activation of AhR. HepG2 (human hepatocellular carcinoma) cells were stably transfected with an Ah receptor-responsive firefly luciferase reporter gene plasmid containing 20 dioxin responsive elements and luciferase reporter gene. Increased luciferase activity can be used to identify the compounds that induce AhR activation.
Tox21 Assay Protocol Summary: 4000 cells in 5 uL/well were dispensed into white wall/solid bottom 1536-well plates using a Multidrop Combi (Thermo Fisher Scientific Inc., Waltham, MA) dispenser. After the assay plates were incubated at 37C for 5 h, 23 nL of compound or DMSO vehicle was transferred to the assay plates by a pintool station (Kalypsys, San Diego, CA). The plates were incubated at 37C for 24 hr. After 1 ul/well of CellTiter-Fluor reagent (Promega, Madison, WI) was added into the assay plates using a Flying Reagent Dispenser (FRD) (Aurora Discovery, CA), the assay plates were incubated at 37C for 30 min. The fluorescence intensity in the plates was measured using a ViewLux plate reader (PerkinElmer, Shelton, CT), followed by the addition of 4 uL of ONE-Glo Luciferase Assay reagent (Promega) using an FRD (Aurora Discovery). After the assay plates were incubated at room temperature for 30 min, luminescence intensity was measured using a ViewLux plate reader (Perkin Elmer).
% is set by controls: 0 for no effect and ±100 for the full control effect; potency is the fitted concentration of half-maximal effect.

Aryl hydrocarbon receptor (Homo sapiens), sequence (P35869 whole entry, looked up): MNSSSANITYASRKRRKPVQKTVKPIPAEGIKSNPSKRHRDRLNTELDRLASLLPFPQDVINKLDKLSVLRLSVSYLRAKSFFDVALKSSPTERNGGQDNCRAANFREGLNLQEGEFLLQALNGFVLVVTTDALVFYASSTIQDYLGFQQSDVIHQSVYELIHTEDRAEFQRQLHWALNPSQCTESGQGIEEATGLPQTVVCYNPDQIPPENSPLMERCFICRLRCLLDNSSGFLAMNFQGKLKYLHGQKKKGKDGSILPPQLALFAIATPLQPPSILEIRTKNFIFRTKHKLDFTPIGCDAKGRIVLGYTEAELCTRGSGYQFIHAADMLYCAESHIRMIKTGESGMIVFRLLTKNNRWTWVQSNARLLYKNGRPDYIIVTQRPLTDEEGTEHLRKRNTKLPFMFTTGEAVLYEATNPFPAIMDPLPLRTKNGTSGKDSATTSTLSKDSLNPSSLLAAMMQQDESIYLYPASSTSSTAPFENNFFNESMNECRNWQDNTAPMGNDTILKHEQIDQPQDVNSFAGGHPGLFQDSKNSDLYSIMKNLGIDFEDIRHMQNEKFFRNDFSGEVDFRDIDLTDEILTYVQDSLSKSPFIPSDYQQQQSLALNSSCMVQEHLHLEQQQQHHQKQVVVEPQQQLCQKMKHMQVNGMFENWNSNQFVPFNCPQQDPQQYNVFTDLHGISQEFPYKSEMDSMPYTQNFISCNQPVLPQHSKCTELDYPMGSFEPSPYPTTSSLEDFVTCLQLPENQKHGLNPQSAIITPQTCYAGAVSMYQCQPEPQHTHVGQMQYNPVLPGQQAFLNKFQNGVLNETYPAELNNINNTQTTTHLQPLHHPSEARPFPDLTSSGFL

Structure (SMILES)	activation	Potency
CCOC(=O)O[C@H](C)OC(=O)c1ccc2c(c1)cc(C(=O)NC1CCN(C(C)C)CC1)n2Cc1cc(-c2ccc(Cl)s2)on1	-0.45% (inactive)	–
CCCCN1C(=O)[C@@H]([C@H](O)C2CCCCC2)NC(=O)C12CCN(Cc1ccc(Oc3ccc(C(=O)O)cc3)cc1)CC2	2.94% (inactive)	–
CCCCCCCCCCCCCC[P+](CCCC)(CCCC)CCCC (tested in a mixture with another compound)	-12.4% [at 95 µM] (inactive)	–
Nc1c2ccccc2nc2ccccc12	–	11.9 µM (active) and 13.5 µM (active)
CCCCCCC[N+](CC)(CC)CCCCc1ccc(Cl)cc1	3.04% [at 32.5 µM] (inactive)	–
C[n+]1ccn(Cc2ccccc2)c1	-1.76% (inactive)	–
N/C(=N\N=C\c1ccc(Cl)cc1)N/N=C/c1ccc(Cl)cc1	–	13.3 µM (active)
CCCC/C=C/CCCCO	-0.0263% (inactive)	–
CC(C)=CCOc1ccc(/C=C/C(=O)c2ccc(OCC=C(C)C)cc2OCC(=O)O)cc1	0.0517% (inactive)	–
CC(C)(C)C(=O)OCOC(=O)C1N2C(=O)CC2S(=O)(=O)C1(C)C (stereo not given)	0.279% (inactive)	–
COc1ccc(CN2CCN(C(c3ccc(F)cc3)c3ccc(F)cc3)CC2)c(OC)c1OC	5.39% (inactive)	–
CCc1cc(Cc2cc(CC)c(N)c(CC)c2)cc(CC)c1N	–	2.73 µM (active)
Oc1ccc(Cl)cc1Sc1cc(Cl)ccc1O	–	inactive
CCCCCCCC[N+](CCCCCCCC)(CCCCCCCC)CCCCCCCC	-3.13% (inactive)	–
CN(C)c1ccc(C2(c3ccc(N(C)C)cc3)OC(=O)c3cc(N(C)C)ccc32)cc1	1.51% (inactive)	–
CN(C)c1ccc(SC#N)cc1	5.78% (inactive)	–
CCCCCCCC/C=C/CCCCCCCC1=NCCN1CCO	-0.571% (inactive)	–
Clc1ccc2nsnc2c1NC1=NCCN1	1.17% (inactive)	–
OCCCCCCCCCCCCBr	7.31% [at 95 µM] (inactive)	–
CCCCCCCCCCCCCCCS(=O)(=O)Oc1ccccc1	-0.0286% (inactive)	–

Structure (SMILES)	activation	Potency
Clc1ccc2n[nH]nc2c1	3.43% (inactive)	–
CCCCCCCCS(=O)C(C)Cc1ccc2c(c1)OCO2 (stereo not given)	–	27.8 µM (active)
CN(C/C=C/C#CC(C)(C)C)Cc1cccc2ccccc12	5.12% (inactive)	–
c1cc(C(c2ccc(OCC3CO3)cc2)c2ccc(OCC3CO3)cc2)ccc1OCC1CO1 (stereo not given)	-0.623% (inactive)	–
Cc1nc(-c2ccc3c(c2)CCN(CCC2CCC(NC(=O)/C=C/c4ccc(F)cc4)CC2)CC3)no1 (stereo not given)	0.295% [at 32.5 µM] (inactive)	–
CC(C)n1nc(-c2cc3cc(O)ccc3[nH]2)c2c(N)ncnc21	–	3.76 µM (active)
Fc1ccc([C@@H]2CCNC[C@H]2COc2ccc3c(c2)OCO3)cc1	-12.4% (inactive)	–
O=[N+]([O-])c1cc(Cl)c(Cl)c(Cl)c1Cl	7.21% (inactive)	–
Cc1ccc(O)c(C(C)(C)C)c1	–	inactive
CCCCCCCC/C=C\CCCCCCCCOCCO	-3.79% [at 95 µM] (inactive)	–
On1ccccc1=S	-0.708% (inactive)	–
Cc1cc(C2CCCCC2)n(O)c(=O)c1	2.99% [at 32.5 µM] (inactive)	–
NC(=O)CC[C@@H]1NC(=O)[C@H](Cc2ccccc2)NC(=O)[C@H](Cc2ccc(O)cc2)NC(=O)CCSSC[C@@H](C(=O)N2CCC[C@H]2C(=O)N[C@@H](CCCN=C(N)N)C(=O)NCC(N)=O)NC(=O)[C@H](CC(N)=O)NC1=O	-1.91% (inactive)	–
CCCCCCCCCCCCc1ccc(O)cc1	2.04% (inactive)	–
Oc1cccc(-c2c3nc(c(-c4cccc(O)c4)c4ccc([nH]4)c(-c4cccc(O)c4)c4nc(c(-c5cccc(O)c5)c5ccc2[nH]5)CC4)C=C3)c1	-14.6% (inactive)	–
Cc1[nH]cnc1C[C@H]1CCc2c(C)c3ccccc3n2C1=O	–	inactive
CCCCCCCCCCn1cc[n+](CCCCCCCCCC)c1C	-13.3% (inactive)	–
CC(C)(C)C(=O)OCOC(=O)[C@@H]1N2C(=O)[C@@H](NC(=O)[C@H](N)c3ccccc3)[C@H]2SC1(C)C	-0.85% [at 32.5 µM] (inactive)	–
C=CC(=O)OCC(CO)(COC(=O)C=C)COC(=O)C=C	–	inactive
O=c1[nH]cnc2nc[nH]c12	0.722% (inactive)	–
